The campaign covered roughly 31,000 sequences. About 1,400 (4.5%) were called active.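 How the source made its calls: active means median seed-adjusted z-score above 1 or below -1; inactive means the rest.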 The entries come from a sample that favours actives as a whole.

The assay in a line: Novel Modifiers of Survival Motor Neuron (SMN) Protein: Gene Identification via Genome-wide siRNA Screen.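 Further: luminescence tracks full-length SMN protein made from the SMN2 reporter.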 The note with it: HEK293T SMN2-luciferase reporter, siRNA knockdown, 72 h; actives lie on both sides. Summed up: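 HEK293T cells stably carrying an SMN2 promoter/splicing cassette–luciferase reporter were reverse-transfected with 1 pmol siRNA per well (druggable-genome library, 3 siRNAs per gene) and grown 72 h at 37 °C. Luminescence, normalized to negative-control siRNA and log10-transformed, was scored as MAD.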
For the sequence UCAUCUUAAAGGACCGAUATT against SEC11B, the median seed-adjusted z-score was 1.04 (active). Consider CAGUGAAUAUGGAACCGGATT against CHD3, for which the median seed-adjusted z-score was 0.589 (inactive). The same measure for GGAUGAUGUACUUCUCUCATT against MLNR: -0.038 (inactive). Turning to AACUGGACCUUAAAAAGAATT against POU4F3, the median seed-adjusted z-score was 0 (inactive). As to GCAGCUCUGAGAACGGCAATT against ARHGEF1, the median seed-adjusted z-score was -0.0658 (inactive). Then GAAUAUGCAUUGCUAACCATT against SV2C, with 0.183 (inactive); and CCGUAUGUUUUGCUGCAAATT against ABCC4, with -1.66 (active). Then CCCUGACUGCAACUGCUUUTT against LDLRAD2, with -0.459 (inactive); and GAUGAUCAGCUAUGAAAAATT against ZNF780A, with 0.298 (inactive). On to CAACCAUCGAGCAAAUGAATT against MAPK1, for which the median seed-adjusted z-score is 0 (inactive). Take CAACGACCGGAGGUAUAAATT against BPGM: the median seed-adjusted z-score is 0.408 (inactive). Consider AGUACUUCCUGACGAUGGATT against CST6, for which the median seed-adjusted z-score was -0.237 (inactive).

With UGGUGAAAAUUACAUCUGATT against CIP29, the median seed-adjusted z-score is -1.18 (active).

Turning to CCCAGAGCUUCAAAGUGUATT against HSD17B1, the median seed-adjusted z-score is -0.569 (inactive). Consider UGCUGAGGGUGUUCCCAGATT against GABRR2, for which the median seed-adjusted z-score is 0 (inactive). For GGACUUACCUCAAUCAGAUTT against ZDHHC13, the median seed-adjusted z-score was -0.381 (inactive). As to CUCACCUACUGGAACCUGATT against ZBED4, the median seed-adjusted z-score was -0.553 (inactive). With GGAGUAUAUUGAGUAUGGATT against CNOT1, the median seed-adjusted z-score is 1.2 (active).

GGGCAAAGCGAAACGCAAATT against ZNF536: the median seed-adjusted z-score is -0.295 (inactive). Then GAACCAUACAUACUACAGATT against WDR31, with 0.796 (inactive). As to GAGUAAGUGAAAUAGAACATT against ZBTB26, the median seed-adjusted z-score was 0 (inactive). Then GCACCUUCGUCCUCAACUUTT against PROC, with -0.228 (inactive). With ACAGAAUAAUGUACAAGAATT against POLR2K, the median seed-adjusted z-score is -3.72 (active).

In the case of GGUCUUUAUUCGGAAGCGATT against ZNF525, the median seed-adjusted z-score was 0.134 (inactive). For the sequence GGAAAGACAUGUAAGAGCATT against BMP8B, the median seed-adjusted z-score was 0 (inactive). The same measure for CGAUUCACCAGGAACGACATT against ZBTB7B: -0.242 (inactive); for GGGAAGGUGUUACAGGCUATT against FAM62A: -0.34 (inactive); for CCUCAACUCUUAUAUUACATT against ZNF595: 0.102 (inactive). On to GAGCUAGCGAAUAACCUUATT against DDX42, for which the median seed-adjusted z-score is -2.13 (active). In the case of CCAUUAUCGCUGUCUUCUATT against CXCR7, the median seed-adjusted z-score was -0.511 (inactive). On to CCCAACAACUGGUAUCUUUTT against CD33, for which the median seed-adjusted z-score is -0.355 (inactive).

Regarding ACAUUUAGGUUGUAAACCATT against PLA2G12A, the median seed-adjusted z-score is 0.139 (inactive). Regarding GCAUUUCUUGGGUUGGUGATT against GABPA, the median seed-adjusted z-score is 1.43 (active). Consider CAUUAGCAGUUGUCCCGUUTT against P2RY10, for which the median seed-adjusted z-score was -0.432 (inactive). Consider GGACGCAGGUUUCUGUUUATT against CHRFAM7A, for which the median seed-adjusted z-score is 0.115 (inactive). For CUGUCCAUCUGGGUCGUGATT against SLC30A2, the median seed-adjusted z-score is -0.402 (inactive). Then CCUACUAUGUGAGCAAUGATT against EEF1G, with -0.206 (inactive). Consider CAGGCAAACCGCUACAUCATT against EN1, for which the median seed-adjusted z-score was 0.761 (inactive). Then GCUUAUUUAUGUAUCAAUATT against ADRB1, with 1.06 (active); and CCCAGACUCUAGAUAGACATT against SULT1C3, with -0.731 (inactive). The same measure for GAAUUGACAAUCUCAUAGATT against MCCC2: -0.0566 (inactive); for CAUCGGUGCCCAGAAGUCATT against SSBP4: 0.254 (inactive); for CUCUACCCGUGCUAUAUAATT against TIGD1: 0.224 (inactive). Then GGGUGUAAUUCAUAAGGGUTT against PSMD1, with -1.61 (active); and GCAAGAGUCGUUCACCAGATT against MGMT, with -0.0549 (inactive).

As for GUCACGUACUCGCUGCUGATT against SMAD6, the median seed-adjusted z-score is -0.167 (inactive). Take GCCUCAAGGUUCACCUGAATT against PRDM1: the median seed-adjusted z-score is -0.16 (inactive). The same measure for UGGUGACUCUCAUUUCGCATT against BCAP31: 0.277 (inactive); for GGAAACUCUGUUUACGUUATT against BTAF1: -1.19 (active); for UGAGCGAGUUGAUUUCACATT against ATF5: 0.233 (inactive). Take CAGACUCCCUCAUCACCAATT against ALAS1: the median seed-adjusted z-score is -1.15 (active). The same measure for CUGUCCAUAGUGUCAUUAATT against GALNT1: -0.164 (inactive); for CCCUGUCUAUAAUUUCUUUTT against DGCR8: -0.266 (inactive). Then GGACCUCCCUUCAACAUCATT against DYSF, with -0.23 (inactive); and AGUUGGGAUUAAUACUUCATT against CCL7, with 0.23 (inactive); and GGAUAUGGUUAAUAGGAGATT against SMC6, with 0.227 (inactive).

Consider CAAGGUCAUUAAUAAGGAUTT against CST5, for which the median seed-adjusted z-score is 0.466 (inactive).

For the sequence CCAUGACAAUCAACGAGGATT against AMY2A, the median seed-adjusted z-score is -0.266 (inactive). Take GCAUGAGUGCUAUCAGAUATT against PIPOX: the median seed-adjusted z-score is 1.06 (active). With GGACAAGGCUAACAUCCCATT against HMGA1, the median seed-adjusted z-score is 0.557 (inactive).

On to GAGAAAUCGUGCUCAGUUATT against CNOT8, for which the median seed-adjusted z-score was 0.375 (inactive). Consider GGCCUACUGUGGAAUUGGATT against TTC3, for which the median seed-adjusted z-score is -1.17 (active).

With GGAAGAUUAUUACAGUCGATT against RERE, the median seed-adjusted z-score is 0.129 (inactive). Then GGUCACCACUUGCAAGCUATT against ANG, with -0.481 (inactive); and CUACCAGGCUUAAUAGGAATT against GFM2, with 0.26 (inactive); and GCUACUUCUCAGUUGCUAATT against NDST4, with 0.426 (inactive). In the case of GCUCAGCUCUGGUACUUUATT against GTF2H4, the median seed-adjusted z-score is -0.261 (inactive).

Take GUUCAUGCAUGGGUGGAAATT against CD200R2: the median seed-adjusted z-score was -0.772 (inactive). As to GAAUAAGCCGUGUACUGAUTT against CASD1, the median seed-adjusted z-score was 0.202 (inactive). Consider CCUAAGUUACUACUAGUAUTT against ENPP4, for which the median seed-adjusted z-score is 0 (inactive).

Consider CCCAGUUCCUGCUAUCUCATT against POU2F3, for which the median seed-adjusted z-score is -1.53 (active).

With GACCAUGGAUAAUAAGAAATT against CLCN6, the median seed-adjusted z-score is -0.136 (inactive). For the sequence GCAUAACUUGAAUAGUACATT against AKAP11, the median seed-adjusted z-score is -0.0405 (inactive). Then GGUCUUUGAUGCGAAGUUATT against DOCK2, with 0.151 (inactive); and ACUGACAUUUUUCAACUCATT against ALDH1L1, with 0.0289 (inactive); and GGAGCAGACGGUGACCAAATT against CIB3, with 0.234 (inactive). The same measure for UCAGCUCCAUUAAUAGAAUTT against PAX8: 0 (inactive); for GGACCAACCCAGAAUCGUATT against MAOB: 0 (inactive). In the case of GGAUCUUCCUUAUUACUCUTT against UBE4A, the median seed-adjusted z-score was -0.285 (inactive). Regarding CCCUCUUCCUUAUCCUGCATT against PITPNM1, the median seed-adjusted z-score is -0.203 (inactive). On to AACUUGUCGCUGCCCAAUATT against ABCA2, for which the median seed-adjusted z-score was -1.18 (active). On to GCCUGGAUGCUAAUCAAGATT against S100A12, for which the median seed-adjusted z-score was 0.346 (inactive). In the case of CAGAUAUGAUUGGUGUAAATT against CABP1, the median seed-adjusted z-score is -0.192 (inactive). On to CGAAAGUCCUCACCAACAATT against TSHZ1, for which the median seed-adjusted z-score is 0.526 (inactive). The same measure for GCCUCGAGCCUAUUCGUUATT against PCDHB4: 0.00998 (inactive); for GUAUAUGACUGUACACUCATT against AGPAT4: 0.149 (inactive).

Regarding GAAUCUGUCUUAGAUCUCATT against PRDM2, the median seed-adjusted z-score was 1.12 (active).

In the case of GCUUUGCUCUGUACCCUGATT against CTSK, the median seed-adjusted z-score was 0.0972 (inactive). The same measure for CAUUGUCAAUAUAACGAUUTT against GPR98: -0.509 (inactive); for AGAUCACUGUAUCACCUCUTT against VDR: -0.031 (inactive); for GAGUCUGUUUUACGACAAATT against TMPRSS11D: -0.0643 (inactive). Regarding GAAAUGUACCCUCCAGAAATT against CCNB1, the median seed-adjusted z-score was 0.163 (inactive). Take GGUCAUUAAUUUACAUGAATT against STK17A: the median seed-adjusted z-score is 0 (inactive).

Turning to CGGCCUAACUUUCAAGACATT against SDK2, the median seed-adjusted z-score was 0.908 (inactive). For the sequence CGAUAUAAGCUCCGAGAGATT against POLR2E, the median seed-adjusted z-score was -1.25 (active). GGCUAACUAUUUUGUCAGATT against ABHD7: the median seed-adjusted z-score is -0.301 (inactive). Take AGCUCACCAGAGAAAUUUUTT against CHDH: the median seed-adjusted z-score was 0.0241 (inactive). Take CUAUGAUCUCAACCAAAUATT against CD248: the median seed-adjusted z-score is -0.0191 (inactive). In the case of GAUCCUGAGUUAGAGAAGATT against METTL3, the median seed-adjusted z-score is 0.261 (inactive).

In the case of GCUUAUCGGUUGAUCAUCATT against SLC6A4, the median seed-adjusted z-score is 1.43 (active).

CCCUGUCCUUAGCACUCUATT against GFI1B: the median seed-adjusted z-score is 0.154 (inactive).

With GAUUCUUCCCGGCAUCAUATT against GUCY1A3, the median seed-adjusted z-score was 0.187 (inactive).

Consider GGAUUUUACAGGAUAUCUUTT against SPPL2A, for which the median seed-adjusted z-score is -0.358 (inactive). Take CCAUCUAGAGUAUCACGCATT against CYGB: the median seed-adjusted z-score is -0.34 (inactive). In the case of GGACUAAAACUUUAAACUATT against POU4F2, the median seed-adjusted z-score is 1.46 (active). Turning to GGAUGUUCCAAAUCACGGATT against MBTD1, the median seed-adjusted z-score was 0.0649 (inactive). Then GAUCGUCUGCUGAAUACAATT against NASP, with 0.133 (inactive); and CGUGGGAUGCUCAAAGAUATT against EZR, with 0.0344 (inactive).

Values taken from PubChem BioAssay AID1347426 (Functional Genomics Laboratory (NCATS/FGL), 2020).
